The values that follow come from PubChem BioAssay (Tox21).

Values joined by “and” are separate entries in the source; they are usually repeats but may differ in a detail not shown here. Equal values may be shown once. Active and inactive are the calls of the source. Calls follow the shape of the dose curve; as a rule, active = well fitted activation curve with a large enough effect in the repeat runs; inconclusive = weak or mixed curves; inactive = flat fitted curve, though single readings scatter.
% is scaled to controls: 0 for no effect and ±100 for the full control effect; potency is read from the fitted curve at half-maximal effect.

This experiment in a line: A CellTox Green Cytotoxicity Assay to monitor cytotoxicity in HEK293 cells - 0 hour (AID 1224869). Also: nearly all actives have a fitted effect of over 50% in size. To be noted: CellTox Green fluorescence; series mostly up to 76.8 µM; cytotoxicity: at the top concentration. The text has this:
National Center for Advancing Translational Sciences [NCATS]
NIH Chemical Genomics Center [NCGC]
U.S. Environmental Protection Agency [EPA]
National Institutes of Environmental Health Sciences [NIEHS]
National Toxicology Program [NTP]
Cell-based models are critical for drug discovery. Determining the natural cytotoxic effects resulting from test compounds is an essential research activity. A CellTox Green Cytotoxicity Assay to monitor cytotoxicity in real time of continues cell culture during 40 hours of the compound treatment was used to screen Tox21 10K library compounds in Hek293 cells. CellTox Green Cytotoxicity Assay is a nonlytic, homogeneous, biofluorescent method to measure cytotoxicity in cell culture after experimental manipulation. The assay system uses a proprietary asymmetric cyanine dye that is excluded from viable cells but preferentially stains the dead cell's DNA. […] Viable cells produce no appreciable increases in fluorescence. Therefore, the fluorescence signal produced by the binding interaction with dead cell DNA is proportional to cytotoxicity.
The mixture of Hek293 cell suspension and reagents were dispensed at 600cells/6 ul/well in 1536-well tissue culture treated black solid bottom plates using a Multidrop dispenser. After the assay plates were incubated at a 37 C/5% CO2 incubator for 5 hours, 23 nL of compounds dissolved in DMSO, positive and negative controls was transferred to the assay plate by a pintool work station. The plates were incubated at 37 C for 40 hours. The fluorescence intensity were measured at 0h, 8h, 16h, 24h, 32h and 40h time points using ViewLux plate reader during compound treatment.
Regarding `O=C(NO)c1ccccc1`, the “cytotoxicity” value is 6.91% (inactive). Consider `CCOCOCC`, for which the “cytotoxicity” value is 2.32% (inactive). With `O=C(O)Cc1ccc(OCCNC[C@H](O)c2ccccc2)cc1`, the “cytotoxicity” value was -0.812% [at 35.3 µM] (inactive). On the same count and under the same terms, as for `O=C(c1ccccc1)c1cc(Cl)ccc1O`, the figure is 2.1% (inactive). Same read-out and setting: as for `NC1(c2ccc(-c3nc4ccn5c(=O)[nH]nc5c4cc3-c3ccccc3)cc2)CCC1`, the figure is -0.225% [at 35.3 µM] (inactive). On the same count and under the same terms, the same measure for `CC(C)OC(=O)c1cc(C(=O)OC(C)C)cc([N+](=O)[O-])c1`: -1.49% (inactive); for `CCN=C1C=CC(=C(c2ccc(N(CC)CC)cc2)c2ccc(N(CC)CC)cc2)c2ccccc21`: -13.6% (inactive); for `CCCCNc1c(C(=O)OCC)c(C)nc2c1cnn2CC`: -1.27% [at 35.3 µM] (inactive). Regarding `Cc1ccc(-n2[nH]c(C)c(N=Nc3cccc(-c4cccc(C(=O)O)c4)c3O)c2=O)cc1C`, the “cytotoxicity” value is -3.69% [at 35.3 µM] (inactive). Regarding `C=C(c1ccc(C(=O)O)cc1)c1cc2c(cc1C)C(C)(C)CCC2(C)C`, the Potency result was “inactive”. In the case of `NC(=O)C(=O)N/N=C/c1ccc([N+](=O)[O-])o1`, the “cytotoxicity” value is -2.09% [at 35.3 µM] (inactive). Turning to `CC(C)=CCCC(C)CCOC(=O)C(C)C` (stereo not given), the “cytotoxicity” value is -0.783% (inactive). Still for that read-out and setting: as for `CC(C)C(=O)OCc1ccccc1`, the figure is 0.108% (inactive). Same read-out and setting: the same measure for `C=C/C=C/C=C/CCCCC`: -0.619% [at 15.8 µM] (inactive). With `CC1(C)C(=O)N(Br)C(=O)N1Br`, the “cytotoxicity” value is -4.31% (inactive).

Regarding `CC(C)(C)CC(C)(C)c1ccccc1O`, the “cytotoxicity” value is -0.573% (inactive). On the same count and under the same terms, the same measure for `c1ccc(Sc2ccccc2)cc1`: 0.177% (inactive); for `CCc1cccc(C)c1`: -1.73% (inactive).

Turning to `CCCCCCS`, the “cytotoxicity” value is 1.05% (inactive). Same read-out and setting: as for `NCCCCCCNCCCCCCN`, the figure is -3.95% (inactive); as for `Cc1cc2c(C(C)C)c(O)c(O)c(C=O)c2c(O)c1-c1c(C)cc2c(C(C)C)c(O)c(O)c(C=O)c2c1O`, -4.47% [at 35.3 µM] (inactive). With `O=C1NCN(c2ccccc2)C12CCN(CCCC(c1ccc(F)cc1)c1ccc(F)cc1)CC2`, the “cytotoxicity” value was 2.69% [at 35.3 µM] (inactive).

Take `O=C[C@H](O)[C@H](O)[C@H](O)CO`: the “cytotoxicity” value was -2.87% (inactive). `Cc1ccc(CCn2c3c(c4cc(Cl)ccc42)CN(C)CC3)cn1`: the “cytotoxicity” value was 3.34% [at 35.3 µM] (inactive). As for `Cn1cnc2ncnc(N)c21`, the “cytotoxicity” value was -5% [at 35.3 µM] (inactive). Regarding `CCCCCCCCCCCCN(CCO)CCO`, the “cytotoxicity” value was 3.41% (inactive). Same read-out and setting: the same measure for `CN(C)CCCN1c2ccccc2Sc2ccc(C(F)(F)F)cc21`: -5.35% [at 35.3 µM] (inactive); for `COc1nccnc1CC(C)C`: 5.09% (inactive). In the case of `CNC(=O)c1cc(Oc2ccc(NC(=O)Nc3ccc(Cl)c(C(F)(F)F)c3)cc2)ccn1`, the “cytotoxicity” value is 4.29% [at 35.3 µM] (inactive). Same read-out and setting: the same measure for `Cc1ccc2ccc3cccc4ccc1c2c34`: 2.75% (inactive). Take `C=CC(C)(CCC=C(C)C)OC(=O)/C=C/c1ccccc1` (stereo not given): the Potency is 38.9 µM (active). Turning to `CCCCCCCC/C=C/CCCOC(C)=O`, the “cytotoxicity” value was 8.85% (inactive).

In the case of `Cn1cccc1`, the “cytotoxicity” value was -1.75% (inactive).

`CCCCOc1ccc(C(=O)CCN2CCCCC2)cc1`: the “cytotoxicity” value is 6.42% [at 35.3 µM] (inactive). Regarding `Nc1ccc2cc3ccc(N)cc3nc2c1`, the Potency was 38.9 µM (active) and 21.3 µM (active). Consider `CCCC(O)C(O)CO` (stereo not given), for which the “cytotoxicity” value was 0.917% (inactive). Same read-out and setting: as for `CCc1cccc(CC)c1NC(=O)C(=O)O`, the figure is 14.8% (inactive). On the same count and under the same terms, the same measure for `CC(C)CCOCCC(C)C`: -3.47% (inactive); for `Clc1ccc(C(Cn2ccnc2)OCc2ccsc2Cl)c(Cl)c1` (stereo not given): -0.176% [at 35.3 µM] (inactive); for `O=S(=O)(O)c1cc(S(=O)(=O)O)c2ccc3c(S(=O)(=O)O)cc(S(=O)(=O)O)c4ccc1c2c43`: -7.26% [at 15.8 µM] (inactive).
